Measurements: PubChem BioAssay AID1159580 (chemical genetic matrix, 2015)
Several values for one entry are separate records, joined by “and”; a condition that tells them apart may be missing. Equal values may be shown once. Out of some 5,500 compounds screened, about 2,000 (36%) were called active. Not shown: some 18% with an inconclusive outcome. Cut-off read from the data, not from the text of the source: active = normalized growth mostly below about 0.91 (no sharp cut-off); inconclusive = no clear call, values can overlap the other calls; inactive = mostly above about 0.92. The list shows a part of the results.

Test: chemical genetic growth profiling, strain panel (AID 1159580);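 note: tested at 20 µM; growth read once vehicle control cultures reached saturation at 30 °C; 1 = growth at the plate median or of vehicle wells; lower values mean less growth of the strain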
Conditions: S. cerevisiae deletion strains, growth OD

Measured: normalized growth

COc1ccc2c(c1)[nH]c1c(C)nccc12
inactive: locus YAL013W, strain DEP1, hits give low values 1.02 | locus YAL021C, strain ccr4, hits give low values 0.978 | locus YAL026C, strain drs2, hits give low values 1 | locus YAL030W, strain snc1, hits give low values 1 | locus YBL061C, strain skt5, hits give low values 0.993 | locus YBR009C, strain hhf1, hits give low values 0.992 | locus YBR021W, strain FUR4, hits give low values 1.03 | locus YBR023C, strain chs3, hits give low values 1 | locus YBR171W, strain sec66, hits give low values 0.987 | locus YBR229C, strain ROT2, hits give low values 1.02 | locus YBR231C, strain swc5, hits give low values 0.994 | locus YBR279W, strain paf1, hits give low values 0.991 | locus YCL011C, strain gbp2, hits give low values 1.01 | locus YCL016C, strain dcc1, hits give low values 1 | locus YCL029C, strain bik1, hits give low values 0.968 | locus YCL061C, strain MRC1, hits give low values 0.994 | locus YCL069W, strain vba3, hits give low values 0.995 | locus YCR088W, strain abp1, hits give low values 1 | locus YDL005C, strain med2, hits give low values 0.994 | locus YDL035C, strain GPR1, hits give low values 0.998 | locus YDL040C, strain nat1, hits give low values 0.995 | locus YDL074C, strain BRE1, hits give low values 1.03 | locus YDL101C, strain DUN1, hits give low values 1.01 | locus YDL134C, strain PPH21, hits give low values 1.02 | locus YDL185W, strain tfp1, hits give low values 0.968 | locus YDL192W, strain arf1, hits give low values 0.979 | locus YDR001C, strain nth1, hits give low values 0.991 | locus YDR069C, strain doa4, hits give low values 0.997 | locus YDR101C, strain arx1, hits give low values 0.987 | locus YDR137W, strain rgp1, hits give low values 1.01 | locus YDR150W, strain NUM1, hits give low values 0.978 | locus YDR159W, strain sac3, hits give low values 1.01 | locus YDR162C, strain NBP2, hits give low values 1.02 | locus YDR195W, strain ref2 1.01 | locus YDR297W, strain sur2, hits give low values 0.999 | locus YDR318W, strain mcm21, hits give low values 0.986 | locus YDR334W, strain swr1, hits give low values 0.991 | locus YDR335W, strain msn5, hits give low values 0.994 | locus YDR388W, hits give low values 0.98 | locus YDR392W, strain spt3, hits give low values 0.991 | locus YDR502C, strain sam2, hits give low values 0.995 | locus YEL003W, strain gim4, hits give low values 0.988 | locus YEL037C, strain rad23, hits give low values 0.991 | locus YEL061C, strain CIN8 (second series), hits give low values 0.99 | locus YEL061C, strain CIN8, hits give low values 1.01 | locus YER015W, strain faa2, hits give low values 0.988 | locus YER016W, strain bim1, hits give low values 0.997 | locus YER110C, hits give low values 0.969 | locus YER111C, strain swi4, hits give low values 0.998 | locus YER155C, strain BEM2 (second series), hits give low values 0.95 | locus YER155C, strain BEM2, hits give low values 1.01 | locus YER167W, strain BCK2, hits give low values 1 | locus YFR010W, strain ubp6, hits give low values 0.982 | locus YGL078C, strain dbp3, hits give low values 0.972 | locus YGL086W, strain mad1, hits give low values 0.981 | locus YGL167C, strain pmr1, hits give low values 0.991 | locus YGL173C, strain kem1, hits give low values 0.999 | locus YGL227W, strain vid30, hits give low values 0.984 | locus YGL240W, strain doc1, hits give low values 0.989 | locus YGL248W, strain PDE1, hits give low values 1.02 | locus YGL253W, strain hxk2, hits give low values 0.995 | locus YGR078C, strain PAC10, hits give low values 1.03 | locus YGR135W, strain pre9, hits give low values 0.981 | locus YGR229C, strain SMI1, hits give low values 1.07 | locus YGR252W, strain gcn5, hits give low values 0.931 | locus YHR013C, strain ard1, hits give low values 1.01 | locus YHR027C, strain rpn1, hits give low values 0.991 | locus YHR030C, strain SLT2, hits give low values 1.01 and 1.02 | locus YHR079C, strain IRE1 (second series), hits give low values 0.988 | locus YHR079C, strain IRE1, hits give low values 1.03 | locus YHR094C, strain hxt1, hits give low values 0.963 | locus YHR129C, strain ARP1, hits give low values 1.01 | locus YHR142W, strain chs7, hits give low values 1.01 | locus YHR200W, strain rpn10, hits give low values 0.97 | locus YIL066C, strain RNR3, hits give low values 1.02 | locus YIL073C, strain SPO22, hits give low values 0.887 | locus YIL125W, strain kgd1, hits give low values 0.986 | locus YIR030C, strain dcg1, hits give low values 0.994 | locus YJL092W, strain hpr5, hits give low values 0.996 | locus YJL095W, strain BCK1 (second series), hits give low values 1 | locus YJL095W, strain BCK1, hits give low values 1.07 and 1.01 | locus YJL115W, strain asf1, hits give low values 0.979 | locus YJL129C, strain trk1, hits give low values 0.987 | locus YJL134W, strain LCB3, hits give low values 1.01 | locus YJL154C, strain vps35, hits give low values 1 | locus YJL164C, strain tpk1, hits give low values 0.997 | locus YJL166W, strain qcr8, hits give low values 0.991 | locus YJL168C, strain set2, hits give low values 0.996 | locus YJL187C, strain SWE1 (second series), hits give low values 1.01 | locus YJR043C, strain POL32, hits give low values 0.989 | locus YJR066W, strain TOR1, hits give low values 0.972
